Results published in PubChem BioAssay (NCATS).
Inconclusive results are not listed. Active and inactive are the calls of the source. Calls come from the whole dose curve.

Assays:
[1] = qHTS drug screen for cell cycle checkpoint inhibitors in PARPi-resistant BRCA-mutant ovarian cancer cell lines. (AID 1963452); settings: PEO1/OlaR viability, CellTiter-Glo luminescence, 96 h; for Z-AUC: stronger effect = lower value; note: potency is the fitted concentration of half-maximal effect
How it was run: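 PEO1, PEO4 and PEO1/OlaR ovarian cancer cells, 600 per well, exposed 96 h at 37C to a dilution series. Viability read by CellTiter-Glo luminescence, normalized to DMSO and empty wells; activity summarized as Z-AUC.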

[2] = qHTS for inhibitors of Rabies Virus screened against the NCATS CANVASS Library (AID 1347402); note: 0% is about no effect
[3] = qHTS Assay for Lipid Storage Modulators (AID 1519); settings: Drosophila S3 cells, BODIPY lipid droplet/cell ratio, laser cytometry, cells loaded with oleic acid; for activity change, negative = inhibition: % is set by controls: 0 for no effect and ±100 for the full control effect
How it was run: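 Cells seeded at 5,000 per well were treated with compounds over a concentration series and loaded with oleic acid (400 uM, as added). Lipid droplet fluorescence (488 nm excitation, 500-530 nm channel) was read by laser-scanning cytometry and normalized to 20 uM Triacsin C.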

[4] = measured here: PEO1 parental Z-AUC

SMILES: COc1cc(C)[nH]c(=O)c1CNC(=O)c1c(C)n([C@H](C)C2CCN(CC(F)(F)F)CC2)c2ccccc12
- Z-AUC [1]: 1.18 (inactive)
- Z-AUC [1, 4]: 0.708
- Z-AUC ([1]; measured here: PEO4 Z-AUC): 0.343

SMILES: O=C(CBr)N1CC([N+](=O)[O-])([N+](=O)[O-])C1
- Z-AUC [1]: 1.13 (inactive)
- Z-AUC [1, 4]: 0.0375
- Z-AUC ([1]; measured here: PEO4 Z-AUC): 1

SMILES: C[C@]12COC(=O)C[C@@H]1CC[C@@H]1[C@@H]2CC[C@@]2(C)[C@H]1CC[C@]2(C)O
- Z-AUC [1]: 0.596 (inactive)
- Z-AUC [1, 4]: 0.611
- Z-AUC ([1]; measured here: PEO4 Z-AUC): 0.327

SMILES: COC12C(COC(N)=O)C3=C(C(=O)C(C)=C(N)C3=O)N1CC1C2N1C (centres undefined)
- Z-AUC [1]: -0.24 (inactive)
- Z-AUC [1, 4]: 0.0826
- Z-AUC ([1]; measured here: PEO4 Z-AUC): -0.134

SMILES: CC(C)[C@]12O[C@H]1[C@@H]1O[C@@]13[C@@]1(C)CCC4=C(COC4=O)[C@@H]1C[C@@H]1O[C@@]13C2=O
- Z-AUC [1]: -1.63 (inactive)
- Z-AUC [1, 4]: -0.566
- Z-AUC ([1]; measured here: PEO4 Z-AUC): -1.17

SMILES: C[C@@H](C1CC[C@@]2(O)C3=CC(=O)[C@@H]4C[C@@H](O)[C@@H](O)C[C@]4(C)[C@H]3CC[C@]12C)[C@H](O)CCC(C)(C)O (some centres undefined)
- Z-AUC [1]: 0.596 (inactive)
- Z-AUC [1, 4]: 0.976
- Z-AUC ([1]; measured here: PEO4 Z-AUC): 1.02

SMILES: CN1CC[C@@]2([C@@]34CCN(C)[C@@H]3Nc3ccccc34)c3ccccc3N[C@@H]12
- outcome [2]: inactive

SMILES: CO[C@H]1CCC(O[C@H]2C[C@H]([C@]3(C)CC[C@]4(C[C@H](O)[C@@H](C)[C@@H]([C@@H](C)/C=C(\C)C(=O)[C@H](C)C[C@H](C)C(=O)O)O4)O3)O[C@]3(O[C@@H]([C@H]4O[C@@](O)(CO)[C@H](C)C[C@@H]4C)C[C@@H]3C)[C@@H]2C)O[C@@H]1C (some centres undefined)
- Z-AUC [1]: -1.49 (inactive)
- Z-AUC [1, 4]: -1.68
- Z-AUC ([1]; measured here: PEO4 Z-AUC): -1.99

SMILES: O=C1CC(c2ccc(O)cc2)Oc2cc(O)cc(O)c21 (centres undefined)
- activity change, negative = inhibition ([3]; at 57.5 µM (top of the series)): 9.01% (inactive)
- max response ([3]; measured here: cell count channel max response): -5.6%
- max response ([3]; measured here: lipid channel max response): 4.14%
- outcome [2]: inactive

SMILES: CC(C)(O)/C=C\C(=O)[C@](C)(O)[C@H]1[C@H](O)C[C@]2(C)[C@@H]3CC=C4[C@@H](C=C(O)C(=O)C4(C)C)[C@]3(C)C(=O)C[C@@]12C
- Z-AUC [1]: -2.52 (inactive)
- Z-AUC [1, 4]: -1.67
- Z-AUC ([1]; measured here: PEO4 Z-AUC): -2.46

SMILES: Cc1c(N)nc([C@H](CC(N)=O)NC[C@@H](N)C(N)=O)nc1C(=O)N[C@H](C(=O)N[C@@H](C)[C@H](O)[C@@H](C)C(=O)N[C@@H](C(=O)NCCc1nc(-c2nc(C(=O)NCCC[S+](C)C)cs2)cs1)[C@@H](C)O)C(O[C@H]1O[C@H](CO)[C@H](O)[C@@H](O)[C@H]1O[C@H]1O[C@H](CO)[C@@H](O)[C@H](OC(N)=O)[C@@H]1O)c1cnc[nH]1 (some centres undefined)
- Z-AUC [1]: -0.673 (inactive)
- Z-AUC [1, 4]: -1.76
- Z-AUC ([1]; measured here: PEO4 Z-AUC): 0.233

SMILES: C[C@@]12OC(=O)[C@]1([C@@H](O)[C@@H]1C=CCCC1)NC(=O)[C@@H]2CCCl
- Z-AUC [1]: -0.972 (inactive)
- Z-AUC [1, 4]: -1.61
- Z-AUC ([1]; measured here: PEO4 Z-AUC): -1.64

SMILES: CC(C)[C@]12CC[C@@]3(C)[C@H](C)CC[C@H](O)[C@@]3(CC1)c1cc3c(cc12)[nH]c1ccccc13
- outcome [2]: inactive

SMILES: COC(=O)[C@@]12OC[C@]34[C@H]([C@@H](O)[C@@H]1O)[C@@]1(C)CC(=O)C(O)=C(C)[C@@H]1C[C@H]3OC(=O)[C@H](OC(=O)/C=C(\C)C(C)C)[C@@H]24
- Potency [1]: 174 nM (active)
- Z-AUC [1, 4]: -2.46
- Z-AUC ([1]; measured here: PEO4 Z-AUC): -2.64

SMILES: C=C(C)[C@@H]1CCC(C)=C[C@H]1c1c(O)cc(CCCCC)cc1O
- Z-AUC [1]: -0.487 (inactive)
- Z-AUC [1, 4]: 0.125
- Z-AUC ([1]; measured here: PEO4 Z-AUC): 0.904

SMILES: Cn1c(COP(=O)(NCCBr)NCCBr)cnc1[N+](=O)[O-]
- Z-AUC [1]: 0.865 (inactive)
- Z-AUC [1, 4]: 0.833
- Z-AUC ([1]; measured here: PEO4 Z-AUC): 1.09

SMILES: CC(=O)OC[C@H]1O[C@@H]([S-])[C@H](OC(C)=O)[C@@H](OC(C)=O)[C@@H]1OC(C)=O.CC[PH+](CC)CC.[Au]
- Z-AUC [1]: -0.477 (inactive)
- Z-AUC [1, 4]: -0.483
- Z-AUC ([1]; measured here: PEO4 Z-AUC): -0.599

SMILES: Oc1ccc([C@H]2Oc3ccc(/C=C/c4cc(O)cc(O)c4)cc3C2c2cc(O)cc(O)c2)cc1 (some centres undefined)
- outcome [2]: inactive

SMILES: COC[C@H]1OC(=O)c2coc3c2[C@@]1(C)C1=C(C3=O)[C@@H]2CC[C@H](O)[C@@]2(C)C[C@H]1OC(C)=O
- Z-AUC [1]: 0.029 (inactive)
- Z-AUC [1, 4]: -0.102
- Z-AUC ([1]; measured here: PEO4 Z-AUC): 0.779

SMILES: Cn1c(/C=C/CO)c(CO)c2c1C(=O)C=C(N1CC1)C2=O
- Z-AUC [1]: -0.176 (inactive)
- Z-AUC [1, 4]: -0.939
- Z-AUC ([1]; measured here: PEO4 Z-AUC): -0.899

SMILES: Cc1[nH]ncc1-c1cc2nc([C@@H]3CC4CCN3CC4)[nH]c(=O)c2s1
- Z-AUC [1]: 0.732 (inactive)
- Z-AUC [1, 4]: 0.621
- Z-AUC ([1]; measured here: PEO4 Z-AUC): 0.645

SMILES: OCc1ccc2ocnc2c1
- outcome [2]: inactive

SMILES: C[C@@H]1C(=O)[C@]23CC[C@H]1C[C@]21O[C@H]2C(C)(C)C=CC(=O)[C@@]23COC1=O
- outcome [2]: inactive

SMILES: CC(C)(NC(=O)O[C@@H]1CN2CCC1CC2)c1csc(-c2ccc(F)cc2)n1
- Z-AUC [1]: 1.16 (inactive)
- Z-AUC [1, 4]: 0.982
- Z-AUC ([1]; measured here: PEO4 Z-AUC): 1.29

SMILES: CC(N[C@H]1C[C@@H]1c1ccccc1)c1ccc2c(c1)OCCO2 (some centres undefined)
- Z-AUC [1]: -0.77 (inactive)
- Z-AUC [1, 4]: 0.195
- Z-AUC ([1]; measured here: PEO4 Z-AUC): -0.131

SMILES: O=C(O)CNC(=O)C1C(=O)N(C2CCCCC2)C(=O)N(C2CCCCC2)C1=O
- Z-AUC [1]: 0.43 (inactive)
- Z-AUC [1, 4]: 0.47
- Z-AUC ([1]; measured here: PEO4 Z-AUC): 0.437

SMILES: C/C=C(\C)C(=O)N[C@@H](c1ccccc1)[C@@H](O)C(=O)O[C@H]1C[C@@]2(O)[C@@H](OC(=O)c3ccccc3)[C@@H]3[C@]4(OC(C)=O)CO[C@@H]4C[C@H](O)[C@@]3(C)C(=O)[C@H](OC(C)=O)C(=C1C)C2(C)C
- Z-AUC [1]: -2.81 (inactive)
- Z-AUC [1, 4]: -2.97
- Z-AUC ([1]; measured here: PEO4 Z-AUC): -3.26

SMILES: COc1cc2cc(c1Cl)N(C)C(=O)C[C@H](OC(=O)C(C)C)[C@]1(C)O[C@@H]1[C@H](C)[C@@H]1C[C@@](O)(NC(=O)O1)[C@H](OC)/C=C/C=C(\C)C2
- Potency [1]: 549 nM (active)
- Z-AUC [1, 4]: -2.8
- Z-AUC ([1]; measured here: PEO4 Z-AUC): -2.84

SMILES: CN1C(=O)[C@@H](NC(=O)[C@H](CCC(F)(F)F)[C@H](CCC(F)(F)F)C(N)=O)N=C(c2ccccc2)c2ccccc21
- Z-AUC [1]: -0.603 (inactive)
- Z-AUC [1, 4]: 0.158
- Z-AUC ([1]; measured here: PEO4 Z-AUC): -0.105

SMILES: CC(=O)O[C@@]12CO[C@@H]1C[C@H](O)[C@@]1(C)C(=O)[C@H](O)C3=C(C)[C@@H](O)C[C@@](O)([C@@H](OC(=O)c4ccccc4)[C@H]21)C3(C)C
- Z-AUC [1]: 1.05 (inactive)
- Z-AUC [1, 4]: 0.322
- Z-AUC ([1]; measured here: PEO4 Z-AUC): 0.492

SMILES: C[C@@H]1CC[C@@]2(OC1)O[C@H]1C[C@H]3[C@@H]4CC=C5C[C@@H](O[C@@H]6O[C@H](CO)[C@@H](O[C@@H]7O[C@@H](C)[C@H](O)[C@@H](O)[C@H]7O)[C@H](O)[C@H]6O[C@@H]6O[C@@H](C)[C@H](O)[C@@H](O)[C@H]6O)CC[C@]5(C)[C@H]4CC[C@]3(C)[C@H]1[C@@H]2C
- Z-AUC [1]: 0.183 (inactive)
- Z-AUC [1, 4]: -0.31
- Z-AUC ([1]; measured here: PEO4 Z-AUC): -0.496
